“And” between values parts separate entries of the source, which are not always exact repeats. Equal entries are not always repeated. Inconclusive results are not listed. Some structures have more than one record in an assay (separate samples or runs), and their calls can disagree. The source made the active and inactive calls. Calls follow the shape of the dose curve; as a rule, active = well fitted inhibition curve with a large enough effect; inconclusive = small, poorly fitted or top-dose-only effect; inactive = flat fitted curve, though single readings scatter.
% is scaled to controls: 0 for no effect and ±100 for the full control effect.

The nature of the first test: Drug repurposing screens with cells derived from glioblastoma tumor samples (AID 1345199). Also: nearly all actives have a fitted effect of over 40% in size. Particulars: GBM patient neurospheres viability, ATP luminescence, 48 h; at 45.9 µM (top of the series); tumour line D. Put shortly: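 Primary testing used CD133+ neurospheres from four GBM patients, seven concentrations, 48 h exposure and ATP-based viability; confirmation added three slower-growing patient lines.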
Take `COc1cccc([C@@]2(O)CCCC[C@@H]2CN(C)C)c1`: the activity, negative = cell killing was 6.21% (inactive). On to `C#C[C@]1(O)CC[C@H]2[C@@H]3CCC4=CC(=O)CC[C@]4(C)[C@H]3CC[C@@]21C`, for which the activity, negative = cell killing is -13.1% (inactive) and -15.3% (inactive). Same read-out and setting: in the case of `COP(=S)(OC)Oc1ccc(S(=O)(=O)N(C)C)cc1` it was -25% (inactive); in that of `C[N+]1(CCF)[C@@H]2CC[C@H]1CC(OC(=O)C(O)(c1ccccc1)c1ccccc1)C2` (stereo partly drawn), -18.1% (inactive); in that of `Nc1ccccc1`, -2.5% (inactive). Turning to `CN1C(=O)NC(=O)C(C)(C2=CCCCC2)C1=O` (stereo not drawn), the activity, negative = cell killing was 3.59% (inactive) and 4.39% (inactive).

As to `CCC1(CC)C(=O)C=CNC1=O`, the activity, negative = cell killing was -8.64% (inactive). In the case of `COC(=O)[C@@H](N)CCCN/C(N)=N/[N+](=O)[O-]`, the activity, negative = cell killing was -1.49% (inactive).

`Cc1ncsc1CCCl`: the activity, negative = cell killing is -8.99% (inactive). Same read-out and setting: in the case of `COC(=O)C(Cl)C(=O)OC` it was -17% (inactive); in that of `O=[N+]([O-])O[C@H]1CO[C@H]2[C@@H]1OC[C@H]2O[N+](=O)[O-]`, 3.62% (inactive); in that of `CC(C)NC(C)C`, 4.87% (inactive).

Take `O=C1OC(c2ccc(O)c(S(=O)(=O)O)c2)(c2ccc(O)c(S(=O)(=O)O)c2)c2c(Br)c(Br)c(Br)c(Br)c21`: the activity, negative = cell killing was 0.706% (inactive).

Take `CCC1(c2ccccc2)C(=O)N(COC)C(=O)N(COC)C1=O`: the activity, negative = cell killing is 2.45% (inactive). In the case of `O=C(N/N=C/c1ccc([N+](=O)[O-])o1)c1cc([N+](=O)[O-])cc([N+](=O)[O-])c1O`, the activity, negative = cell killing was -24.1% (inactive). Same read-out and setting: in the case of `CC(=O)NC1CCSC1=O` (stereo not drawn) it was -12.7% (inactive); in that of `CCCCCCC(=O)CCCCCC/C=C/C[C@@H](O)[C@H](O)[C@@](N)(CO)C(=O)O`, -26.9% (inactive) and -22.9% (inactive); in that of `CC(C)c1cccc(C(C)C)c1O`, 2.93% (inactive). Still for that read-out and setting: in the case of `COP(=S)(OC)Oc1cc(Cl)c(Cl)cc1Cl` it was -10.8% (inactive) and 1.81% (inactive); in that of `O=c1[nH]oc2c1CCNC2`, -5.63% (inactive).

For the compound `NCCc1ccc(O)cc1`, the activity, negative = cell killing was 3.08% (inactive). On the same count and under the same terms, in the case of `O=C1c2ccccc2C(=O)C1C(=O)C(c1ccccc1)c1ccccc1` it was -28.8% (inactive).

Turning to `NC1=NC(=O)C(c2ccccc2)O1` (stereo not drawn), the activity, negative = cell killing is -7.44% (inactive).

Take `c1ccc2c(c1)sc1ccccc12`: the activity, negative = cell killing is -8% (inactive).

Regarding `CCC(C)(C)c1ccc(O)cc1`, the activity, negative = cell killing is 13.4% (inactive).

The test is the same for the next values; noted with them: GBM patient neurospheres viability, ATP luminescence, 48 h; at 46 µM (top of the series); tumour line A.
As for `COc1cccc([C@@]2(O)CCCC[C@@H]2CN(C)C)c1`, the activity, negative = cell killing is -29.2% (inactive). Regarding `C#C[C@]1(O)CC[C@H]2[C@@H]3CCC4=CC(=O)CC[C@]4(C)[C@H]3CC[C@@]21C`, the activity, negative = cell killing is -19.9% (inactive). Take `COP(=S)(OC)Oc1ccc(S(=O)(=O)N(C)C)cc1`: the activity, negative = cell killing is -29.3% (inactive).

As to `Nc1ccccc1`, the activity, negative = cell killing was -28.7% (inactive).

In the case of `CN1C(=O)NC(=O)C(C)(C2=CCCCC2)C1=O` (stereo not drawn), the activity, negative = cell killing was 3.99% (inactive). In the case of `CCC1(CC)C(=O)C=CNC1=O`, the activity, negative = cell killing was -23.7% (inactive). In the case of `COC(=O)[C@@H](N)CCCN/C(N)=N/[N+](=O)[O-]`, the activity, negative = cell killing was -15.6% (inactive). Regarding `Cc1ncsc1CCCl`, the activity, negative = cell killing is 4.91% (inactive).

With `COC(=O)C(Cl)C(=O)OC`, the activity, negative = cell killing was -23.7% (inactive). `O=[N+]([O-])O[C@H]1CO[C@H]2[C@@H]1OC[C@H]2O[N+](=O)[O-]`: the activity, negative = cell killing was -13.3% (inactive). For the compound `CC(C)NC(C)C`, the activity, negative = cell killing is 1.87% (inactive).

As to `O=C1OC(c2ccc(O)c(S(=O)(=O)O)c2)(c2ccc(O)c(S(=O)(=O)O)c2)c2c(Br)c(Br)c(Br)c(Br)c21`, the activity, negative = cell killing is -10.6% (inactive). On to `CCC1(c2ccccc2)C(=O)N(COC)C(=O)N(COC)C1=O`, for which the activity, negative = cell killing is -19.3% (inactive).

For `CCOC(=O)CC(SP(=S)(OC)OC)C(=O)OCC` (stereo not drawn), the activity, negative = cell killing is -27.3% (inactive). For `CC(C)c1cccc(C(C)C)c1O`, the activity, negative = cell killing was -26.1% (inactive).

As to `COP(=S)(OC)Oc1cc(Cl)c(Cl)cc1Cl`, the activity, negative = cell killing is -24.7% (inactive) and -15.3% (inactive).

In the case of `O=c1[nH]oc2c1CCNC2`, the activity, negative = cell killing was -27.4% (inactive). Same read-out and setting: for `NCCc1ccc(O)cc1` the value was -19.3% (inactive). As to `O=C1c2ccccc2C(=O)C1C(=O)C(c1ccccc1)c1ccccc1`, the activity, negative = cell killing is -53.7% (inactive). For `NC1=NC(=O)C(c2ccccc2)O1` (stereo not drawn), the activity, negative = cell killing was -19.1% (inactive). Turning to `c1ccc2c(c1)sc1ccccc12`, the activity, negative = cell killing was -9.49% (inactive). Turning to `CCC(C)(C)c1ccc(O)cc1`, the activity, negative = cell killing is -14.1% (inactive).

The same test, now with this note: GBM patient neurospheres viability, ATP luminescence, 48 h; at 46.1 µM (top of the series); tumour line C.
`CC1(C)C(C=C(Cl)Cl)C1C(=O)OC(C#N)c1cccc(Oc2ccccc2)c1` (stereo not drawn): the activity, negative = cell killing is -35.5% (inactive). On the same count and under the same terms, for `O=C1c2ccccc2C(=O)C1C(=O)C(c1ccccc1)c1ccccc1` the value was -30.6% (inactive); for `CCC(C)(C)c1ccc(O)cc1`, -3.53% (inactive).

The same test, now with this note: GBM patient neurospheres viability, ATP luminescence, 48 h; at 91.6 µM (top of the series); tumour line B.
As for `CN(C)CCc1c[nH]c2cccc(OP(=O)(O)O)c12`, the activity, negative = cell killing was -11.6% (inactive). With `CCOC(=O)CC(SP(=S)(OC)OC)C(=O)OCC` (stereo not drawn), the activity, negative = cell killing is -2.57% (inactive). Still for that read-out and setting: for `CN1CC[C@]23c4c5ccc(O)c4O[C@H]2[C@@H](O)CC[C@H]3[C@H]1C5` the value was -3.58% (inactive).

These data come from PubChem BioAssay (NCATS).
